Screening data: PubChem BioAssay, Broad Institute
Only some compounds are listed: those with a hit (about 2.8% of all), similar ones and a draw of the others.
SIRT5 block – SIRT5 desuccinylase inhibitors, primary screen, biochemical, fluorescence imaging, single point, set 5. NAD-dependent protein deacylase sirtuin-5, mitochondrial (Homo sapiens), Q9NXA8. Purified SirT5, succinyl-peptide AMC, trypsin-coupled fluorescence. inhibition, % at 15 µM. hit rate 1.1% among 330,000; in the data active = inhibition above about 15%
Target sequence (Q9NXA8 whole entry, looked up): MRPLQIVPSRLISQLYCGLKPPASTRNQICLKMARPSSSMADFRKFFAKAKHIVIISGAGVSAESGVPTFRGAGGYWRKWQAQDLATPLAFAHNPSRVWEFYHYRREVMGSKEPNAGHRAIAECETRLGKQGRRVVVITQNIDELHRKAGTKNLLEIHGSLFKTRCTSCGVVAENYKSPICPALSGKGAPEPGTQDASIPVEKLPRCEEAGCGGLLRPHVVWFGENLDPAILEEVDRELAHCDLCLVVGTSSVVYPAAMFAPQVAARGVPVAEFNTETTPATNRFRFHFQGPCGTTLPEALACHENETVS
dFosB act-1 – activators of delta FosB homodimer, primary screen, biochemical, fluorescence polarization, TAMRA-CDK5 oligo, single point; Protein FosB (Mus musculus), P13346; purified delta FosB; percent of positive-control signal above neutral wells; activation, % at 25 µM; hit rate 0.99% among 340,000;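 active = mean activation above about 17%, with every replicate also reaching it, limit read from the data, passing the limit was not always enough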
Target sequence (P13346 whole entry, looked up): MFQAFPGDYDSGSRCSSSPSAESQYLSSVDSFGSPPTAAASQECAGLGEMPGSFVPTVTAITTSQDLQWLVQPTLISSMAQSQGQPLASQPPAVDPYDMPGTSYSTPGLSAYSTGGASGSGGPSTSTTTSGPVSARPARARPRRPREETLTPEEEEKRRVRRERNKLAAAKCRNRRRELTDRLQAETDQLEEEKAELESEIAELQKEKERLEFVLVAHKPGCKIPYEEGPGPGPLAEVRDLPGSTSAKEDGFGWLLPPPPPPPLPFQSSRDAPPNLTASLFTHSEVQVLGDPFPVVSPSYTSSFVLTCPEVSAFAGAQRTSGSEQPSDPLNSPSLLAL
CDK5 p35 inh – inhibitors of human CDK5/p35 kinase, primary screen, biochemical, single concentration | Cyclin-dependent kinase 5 (Homo sapiens) + Cyclin-dependent kinase 5 activator 1 (Homo … | Recombinant CDK5/p35, ADP-Glo luminescence, 60 min | inhibition, % at 10 µM | hit rate 0.01% among 330,000 | AID 488839, 2010;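 active = highest replicate inhibition of at least 50% and at least 75% of replicates reaching 50%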;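 also: plate controls were DMSO neutral control for no effect and GW8510 at 10 µM for full effect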
FGF22 binding – binders of human FGF22 protein, primary screen, FGF22 synaptogenesis inhibitor project, biophysical, thermal shift, single point; Fibroblast growth factor 22 (Homo sapiens), Q9HCT0; hit rate 1.5% among 340,000; recombinant FGF22 thermal shift, SYPRO orange fluorescence; percent of sucrose octasulfate shift, DMSO zero; AID 651658, 2012; activity (Tm shift, normalised), % at 9.99 µM;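 active = mean Tm shift, scaled 0 neutral to 100 positive control, at about 1.3% or above, every replicate too, limit read from the data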
PvdQ inh – P. aeruginosa PvdQ acylase inhibitors, primary screen, biochemical, fluorescence, plate reader and imaging, single point | PvdQ acylase [Pseudomonas aeruginosa LESB58] | purified PvdQ acylase | inhibition, % at 10 µM | hit rate 0.063% among 340,000; in the data active = inhibition above about 30%, passing the limit was not always enough;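 also: 0% = vehicle neutral wells and 100% = reference inhibitor wells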
PglD DTNB – C. jejuni PglD acetyltransferase inhibitors, primary screen, biochemical, DTNB colorimetric, single point; UDP-N-acetylbacillosamine N-acetyltransferase PglD (Campylobacter jejuni); purified PglD enzyme, DTNB colorimetric CoA detection; inhibition, % at 12.5 µM; hit rate 0.098% among 360,000; AID 602405, 2012; in the data active = inhibition above about 16%, passing the limit was not always enough
dFosB act-2 – activators of mouse delta FosB DNA binding, confirmation, biochemical, fluorescence polarization, TAMRA-CDK5 oligo, cherry-picked samples. shares compounds with dFosB act-1. purified delta FosB; normalised: neutral wells 0, positive control 100. AID 588690, 2011. activation, % at 24.9 µM. 2,400 tested, under 10 active;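 active = highest replicate activation at or above 34% and every replicate reaching that threshold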;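 also: higher polarization means more probe DNA bound by delta FosB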
* hit, by the source's call; u = inconclusive; x = not tested or not shown.

SMILES	SIRT5 block	dFosB act-1	CDK5 p35 inh	FGF22 binding	PvdQ inh	PglD DTNB	dFosB act-2
Cc1noc(C)c1NC(=O)Nc1ccc2c(c1)C(=O)N([C@H](C)CO)C[C@H](C)[C@H](CN(C)C(=O)Nc1ccc3c(c1)OCO3)OCCCC[C@@H](C)O2	-0.4	x	x	0.3	x	-0.8	x
C[C@@H]1CN([C@@H](C)CO)S(=O)(=O)c2ccc(C#C[C@@H](C)O)cc2O[C@@H]1CN(C)Cc1ccccc1	14.2	x	x	0.1	x	4.1	x
CC(=O)Nc1ccc(Sc2ncccc2C(=O)Nc2cc(Cl)cc(Cl)c2)cn1	-0.2	81.7*	2.6	x	-7.4	-5.7	-0.7
O=S(=O)(c1cccc2cccnc12)N1CCc2ccccc21	x	-13.6	-0.4	x	-7.1	x	x
CCOc1ccc(C(C)=O)cc1CSc1nc(C)cc(C)n1	-1.9	-7.2	0.2	0.0	1.5	6.9	x
COC(=O)Cn1c(=NC(=O)CSCC(=O)NC2CCCCC2)sc2cc(OC)ccc21	x	29.4*	0.1	x	3.4	5.0	-1.4
Cc1cccc2nc(-c3cccc(NC(=O)c4ccc(Cl)cc4)c3)cn12	3.5	20.6*	1.4	0.1	11.3	-0.1	5.7
COC(=O)c1cc(NC(=O)c2ccc(Cn3cc(Cl)cn3)o2)cc(C(=O)OC)c1	x	20.9*	-2.3	x	5.9	-6.1	-0.6
O=C(NCC[C@H]1CC[C@@H](NS(=O)(=O)c2ccc(Cl)cc2)[C@H](CO)O1)c1ccccc1F	1.8	x	x	-0.1	x	2.8	x
Fc1ccc(-c2nc3c(-c4ccccc4)cnn3cc2CCN2CCOCC2)cc1	0.7	-13.4	1.1	-0.3	7.2	x	x
Cc1ccc(S(=O)(=O)Nc2cccc3c2O[C@@H](CN(C)C(=O)NC2CCCCC2)[C@H](C)CN([C@@H](C)CO)C3=O)cc1	4.3	x	x	0.1	x	3.2	x
O=C(NCc1ccc2c(c1)OCO2)c1ccc(S(=O)(=O)N2CCCCC2)cc1	x	15.9	0.1	x	-1.9	-6.6	x
Cc1cc(NC(=O)CSc2nc3c([nH]c4ccccc43)c(=O)n2-c2cccc(C(F)(F)F)c2)no1	x	-1.6	2.0	x	-13.5	-8.3	x
COc1ccc(CCn2c(=N)c(C(=O)NCCN3CCOCC3)cc3c(=O)n4cccc(C)c4nc32)cc1OC	-0.9	21.8*	0.4	0.0	-9.0	0.2	-0.5
O=C(C[C@H]1C=C[C@H](NS(=O)(=O)c2ccccc2)[C@H](CO)O1)NCc1ccc(Cl)c(Cl)c1	2.0	x	x	0.1	x	-1.8	x
Cc1cc(C)c2nc(NCCCNC(=S)NCCCN(C)C)c(C#N)cc2c1	-10.1	31.6*	1.5	0.0	2.8	x	u
CO[C@H]1CN(C)C(=O)c2ccc(NC(=O)C3CCCCC3)cc2OC[C@@H](C)N(C)C[C@@H]1C	-1.5	x	x	0.0	x	-1.8	x
O=C1CCC(C(=O)OCC(=O)c2ccccc2)N1 (configuration not stated)	-4.4	-5.0	1.3	0.1	-15.6	-0.2	x
CN1C(=O)c2cc(NC(=O)Cc3cccs3)ccc2OC[C@@H]2O[C@H](CC(=O)N[C@@H]3CCN(Cc4ccccc4)C3)CC[C@H]21	-0.2	x	x	0.0	x	2.0	x
CCOC(=O)C1(Cc2ccc(Cl)cc2)CCN(C(=O)c2sc(C)nc2C)CC1	0.1	-17.7	0.3	0.1	-3.4	x	x
CC(=O)Nc1ccc(Sc2ncccc2C(=O)Nc2ccc(OC(F)(F)F)cc2)cn1	-1.0	51.3*	-7.2	0.4	-19.5	x	3.7
C[C@H]1CN([C@@H](C)CO)C(=O)Cc2cc(NC(=O)C3CCCCC3)ccc2O[C@H]1CN(C)C(=O)Nc1ccccc1	-3.3	x	x	-0.3	x	-0.4	x
Nc1nonc1-n1nnc(C(=O)N/N=C/c2cccc(F)c2)c1-c1ccc2c(c1)OCO2	-14.6	37.3*	0.3	0.2	-2.1	-3.8	2.7
Cc1cccc(C)c1NC(=O)CSc1nc(C2CC2)nc2ccccc12	1.5	20.3*	-2.1	-0.3	-5.6	-1.7	5.4
O=C(C[C@@H]1C[C@H]2c3cc(NC(=O)c4cccnc4)ccc3O[C@H]2[C@@H](CO)O1)NCc1ccccc1F	-8.8	x	x	x	x	-0.1	x
SMILES	SIRT5 block	dFosB act-1	CDK5 p35 inh	FGF22 binding	PvdQ inh	PglD DTNB	dFosB act-2
COc1ccc(/C=C(\C#N)C(=O)OCC(=O)Nc2c(C)cccc2C)cc1	8.9	14.1	0.3	-0.3	-13.4	x	x
COc1cccc(Cn2cnc3c(NS(=O)(=O)c4ccc(Cl)cc4)c(C)c(C)cc32)c1	x	17.1*	-1.7	x	-9.1	-1.4	1.3
C(=N\Nc1nc(Nc2ccccc2)nc(Nc2ccccc2)n1)/c1cccnc1	x	65.3*	-2.8	x	-10.7	x	-0.2
Cc1cccn2c(=O)c3cc(C(=O)NCCc4ccccc4)c(=N)n(CCCn4ccnc4)c3nc12	x	21.8*	-0.3	x	-18.8	-17.3	0.8
CO[C@H]1CN(C)C(=O)c2ccc(NS(=O)(=O)c3ccc(Cl)cc3)cc2OC[C@@H](C)N(C)C[C@H]1C	-9.9	x	x	0.1	x	2.4	x
C[C@@H]1CN([C@H](C)CO)C(=O)c2cc(NC(=O)Nc3ccc4c(c3)OCO4)ccc2O[C@@H](C)CCCCO[C@H]1CN(C)C(=O)Cc1ccccc1	0.0	x	x	-0.4	x	4.7	x
O=C(COc1ccc2c(-c3ccccc3)cc(=O)oc2c1)Nc1ccc(CN2CCOCC2)cc1	-0.7	27.1*	0.4	0.2	3.3	1.1	1.7
Cc1ccc(C(=O)c2oc3ccccc3c2NC(=O)c2cc(-c3ccccc3O)n[nH]2)cc1	x	30.9*	-1.3	x	-10.5	x	-4.8
CCCOc1ccc(-c2c(C(=O)N/N=C/c3ccccc3)nnn2-c2nonc2N)cc1	0.1	29.6*	1.0	0.0	-10.0	x	-1.1
Cc1nnc(SCC(=O)Nc2cc(-c3cc(C)c(C)cc3C)nn2-c2ccccc2)s1	-2.2	1.3	0.4	-0.1	-12.1	x	x
Oc1ccc(/C=N/Nc2ncc(Br)cn2)c(O)c1	x	-6.9	7.2	x	-5.6	3.0	x
CCCCn1c(N)c(N(CCC(C)C)C(=O)C2CC(=O)N(c3ccc4c(c3)OCCO4)C2)c(=O)[nH]c1=O (configuration not stated)	1.0	-0.1	-0.8	0.2	-10.1	1.7	x
COc1cc(COCC(O)CN2CCN(CCN3C(=O)c4cccc5cccc(c45)C3=O)CC2)cc(OC)c1OC (configuration not stated)	-0.3	37.1*	1.7	-0.2	-6.0	x	0.8
CCOc1cc(/C=N/O)cc(Br)c1OCc1ccc(Cl)cc1	x	31.8*	1.0	x	1.1	4.5	-1.0
COCc1[nH][nH]c(=O)c1C=Nc1ccccc1	x	-2.0	-0.5	x	3.1	-8.6	x
O=C(CSc1ncnc2c1oc1ccccc12)Nc1nc2ccccc2s1	x	33.3*	-0.5	-0.1	-6.0	-5.3	2.2
Cc1ccc(NC(=O)Cn2nc(C)c([N+](=O)[O-])c2C)cc1Cl	-0.2	27.8*	2.0	-0.1	-4.0	x	-0.3
Nc1nonc1-n1nnc(C(=O)N/N=C/c2ccc3c(c2)OCO3)c1CSc1ccccc1	-1.5	36.1*	-0.1	0.2	2.2	-4.8	0.2
